Assay outcomes deposited in PubChem BioAssay by National Center for Advancing Translational Sciences (NCATS).
HP1b chromo inh – inhibitors of HP1-beta chromodomain binding to methylated histone tails; P83916; AID 540317; Potency, µM (highest dose often 114 µM), most hits filed as inhibitors; AlphaScreen HP1-beta / biotin-H3K9me3 peptide binding; 0.56% of 390,000 active; also: nearly all actives have a fitted effect of over 70% in size
Target sequence (P83916 whole entry, looked up): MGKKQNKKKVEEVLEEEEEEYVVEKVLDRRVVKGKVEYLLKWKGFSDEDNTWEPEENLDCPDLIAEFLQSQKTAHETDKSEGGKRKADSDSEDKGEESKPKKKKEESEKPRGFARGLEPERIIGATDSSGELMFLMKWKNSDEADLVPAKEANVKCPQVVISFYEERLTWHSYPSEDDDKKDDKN
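Compound inhibition of the preformed complex between 50 nM HP1-beta and 50 nM biotinylated H3K9me3 peptide was read by AlphaScreen. Buffer was PBS pH 7.4 with 0.01% Tween-20. Incubations ran 30 min at room temperature, with 10 ug/mL donor/acceptor beads.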
BAZ2B block – blocks human BAZ2B | Q9UIF8 | AlphaScreen BAZ2B-H3K14Ac peptide displacement | Potency, µM (highest dose often 114 µM), usual class: inhibitors | 4.4% of 360,000 active; also: nearly all actives have a fitted effect of over 60% in size
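Complex of BAZ2B and biotin-H3K14Ac (50 nM apiece) forms over 30 min at RT, then faces library compounds up to 110 uM for another 30 min; AlphaScreen beads added, 20 min dark incubation, luminescence read.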
JMJD2A Tudor inh – blocks the human JMJD2A Tudor domain. O75164. AlphaScreen JMJD2A-Tudor / H3K4me3 peptide binding. Potency, µM (doses to about 114 µM), hits mostly inhibitors. 4.4% of 390,000 active; also: nearly all actives have a fitted effect of over 50% in size
PLK1 PBD block – PLK1 (human) polo-box domain binding inhibition | AID 720504 | P53350 | Plk1 PBD binding of FITC phosphopeptide, fluorescence polarization | 2.8% of 360,000 active | Potency, µM, most hits filed as inhibitors; also: series mostly up to about 57 µM; nearly all actives have a fitted effect of over 65% in size
PI5P4Ka inh – PI5P4K alpha (human) kinase inhibition | P48426 | max response, % | 1.2% of 330,000 active | PI5P4Kalpha enzyme, ADP-Glo luminescence, 60 min; active compounds read low | AID 652105; active = max response of -50% or lower; inconclusive = between -30% and -50%; inactive = -30% or higher; also: value at the top dose of about 77 µM
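Quantitative HTS of the MLSMR library against PI5P4Kalpha with substrate. ATP added last at 5 microM final; room temperature, 60 minutes. Remaining ATP depleted, ADP converted and read as luminescence.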
G9a block – G9a (human) methyltransferase inhibition; Q96KQ7; G9a H3K9 monomethylation, AlphaScreen, 2 h; Potency, µM (top dose mostly 102 µM), most hits filed as inhibitors; 8.8% of 350,000 active; also: nearly all actives have a fitted effect of over 75% in size
Target sequence (Q96KQ7 913-1193 limits assumed): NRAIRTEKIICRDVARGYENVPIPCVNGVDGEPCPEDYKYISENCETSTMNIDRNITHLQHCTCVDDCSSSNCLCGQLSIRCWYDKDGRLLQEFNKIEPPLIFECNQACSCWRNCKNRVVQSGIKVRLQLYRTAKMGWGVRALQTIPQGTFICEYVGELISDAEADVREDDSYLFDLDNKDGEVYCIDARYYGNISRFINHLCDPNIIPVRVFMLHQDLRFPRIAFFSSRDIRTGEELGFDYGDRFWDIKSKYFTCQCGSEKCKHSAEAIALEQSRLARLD
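Signal arises when biotinylated H3K9 peptide, once monomethylated, bridges streptavidin donor and antibody-captured acceptor beads. Enzyme at 20 nM was preincubated 15 min with test compounds; peptide 500 nM and SAM 20 uM then reacted for 2 h.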
ME-1 growth – inhibitors of ME-1 leukemia cell proliferation, CBFb-RUNX1 project. shares compounds with BAZ2B block. ME-1 cell proliferation, ATP luminescence, 48 h. Potency, µM (titrated, usually from 56.1 µM), most hits filed as inhibitors. 20% of 140 active. AID 504370
Numbers stand for hits; [ ] = another dose, or the depositor's remark. Sampled rows, rich in hits. Any-hit rate of the full collection: about 12%. Unless noted, calls follow the shape of the dose curve; as a rule, active = well fitted curve in the direction sought with a large enough effect; inconclusive = small, poorly fitted or top-dose-only effect, or another doubt; inactive = no such curve, though single readings can be large; an effect the other way counts as inactive or inconclusive.

How did Cc1c(Cl)cccc1NC(=O)CCS(=O)(=O)c1ccc2c(c1)CC(C)N2C(=O)C1CC1 (stereo not drawn) do in these assays?
HP1b chromo inh: inactive; BAZ2B block: inactive; JMJD2A Tudor inh: inactive; G9a block: inactive

Results for CCOC(=O)[C@H](CCc1ccccc1)N[C@@H](C)C(=O)N1[C@H](C(=O)O)C[C@H]2CCCC[C@@H]21 ?
G9a block: inactive; ME-1 growth: inactive

What do the screens show for `O=C(Oc1cc(=O)oc2c1c(=O)n1c3c(cccc23)CC1)c1ccc(F)cc1`?
HP1b chromo inh: inactive; BAZ2B block: inconclusive; JMJD2A Tudor inh: inactive; PLK1 PBD block: inactive; PI5P4Ka inh: inactive

Results for CCc1ccc(NC(=O)CC2C(=O)N(c3ccc(Cl)cc3)C(=O)N2Cc2cccs2)cc1 (stereo not drawn) ?
HP1b chromo inh: inactive; BAZ2B block: inactive; JMJD2A Tudor inh: inactive; G9a block: inconclusive

What do the screens show for `Nc1ccc(N)c(C(=O)O)c1`?
HP1b chromo inh: 3.2µM; BAZ2B block: 4µM; JMJD2A Tudor inh: 3.5µM; PLK1 PBD block: 24µM; PI5P4Ka inh: -91; G9a block: 7.9µM; ME-1 growth: inactive

What do the screens show for `NCCc1ccc(O)c(O)c1`?
HP1b chromo inh: 14µM; BAZ2B block: inconclusive; JMJD2A Tudor inh: 32µM; PLK1 PBD block: inactive; PI5P4Ka inh: inactive; G9a block: 8.9µM; ME-1 growth: inactive

What do the screens show for `Cc1cc(C)n(CC(C)(O)c2ccccc2)n1` (stereo not drawn)?
HP1b chromo inh: inactive; BAZ2B block: inactive; JMJD2A Tudor inh: inactive; PLK1 PBD block: inactive; PI5P4Ka inh: inactive; G9a block: inactive[12.7 µM]

How did COc1ccc(N2C(=O)CSC23C(=O)N(CC(=O)NC2CCCC2)c2ccccc23)cc1 (stereo not drawn) do in these assays?
HP1b chromo inh: inactive; BAZ2B block: inactive; JMJD2A Tudor inh: inactive; PLK1 PBD block: inactive; PI5P4Ka inh: inactive

What do the screens show for `O=c1oc2c(O)c(O)cc3c(=O)oc4c(O)c(O)cc1c4c23`?
HP1b chromo inh: inconclusive; BAZ2B block: 0.79µM; JMJD2A Tudor inh: 0.71µM; PLK1 PBD block: 8.4µM; PI5P4Ka inh: -100; G9a block: 1.3µM; ME-1 growth: inactive

How did COc1ccc(NS(=O)(=O)c2ccc3oc(=O)ccc3c2)cc1 do in these assays?
HP1b chromo inh: inactive; BAZ2B block: inactive; JMJD2A Tudor inh: inactive; PLK1 PBD block: inactive; PI5P4Ka inh: inactive

How did CCc1ccccc1Nc1nc(-c2cccnc2)cs1 do in these assays?
HP1b chromo inh: inactive; BAZ2B block: inconclusive; JMJD2A Tudor inh: inactive; PLK1 PBD block: inactive; PI5P4Ka inh: inactive

What do the screens show for `NC(Cc1ccc(O)c(O)c1)C(=O)O` (stereo not drawn)?
ME-1 growth: inconclusive

How did COc1ccc2c(c1)-c1nc(N)sc1CC2 do in these assays?
HP1b chromo inh: inconclusive; BAZ2B block: inconclusive; JMJD2A Tudor inh: inconclusive; PLK1 PBD block: inconclusive; PI5P4Ka inh: inactive; G9a block: 25µM; ME-1 growth: inactive

Results for N[C@H](Cc1ccc(O)c(O)c1)C(=O)O ?
G9a block: 18µM; ME-1 growth: inactive

Results for Cc1c2c(c(O)c3c(O)cccc13)C(=O)O[C@H]2C1C(N(C)C)C(O)=C(C(N)=O)C(=O)[C@H]1O (stereo partly drawn) ?
ME-1 growth: inactive

What do the screens show for `O=c1[nH]cc(I)cc1I`?
HP1b chromo inh: inactive; BAZ2B block: inactive; JMJD2A Tudor inh: inactive; PLK1 PBD block: inactive; PI5P4Ka inh: inactive; G9a block: inactive; ME-1 growth: inactive

How did CCc1cccc(NC(=O)Cn2c(=O)n3nc(-c4cccc(F)c4)nc3c3ccccc32)c1 do in these assays?
HP1b chromo inh: inactive; BAZ2B block: inactive; JMJD2A Tudor inh: inactive; G9a block: inactive

How did Cc1ccc2c(c1)nc(SCC(O)c1ccc(Br)cc1)n2C (stereo not drawn) do in these assays?
HP1b chromo inh: inactive; BAZ2B block: inactive; JMJD2A Tudor inh: inactive; G9a block: inactive
